Experimental data from PubChem BioAssay (NCATS).
Inconclusive results are not listed. A call without a number means that no potency is given here. Activity calls are given as the source filed them. The call rests on the fitted dose curve; in most records, active means well fitted cell-killing curve with a large enough effect; inconclusive means small, poorly fitted or top-dose-only effect, or effect the other way; inactive means no such curve, though single readings can be large or run the other way.
Potency means the concentration at half of the fitted maximal effect.

Test: Quantitative High-Throughput drug screen in 47 multiple myeloma cell lines against the NCATS MIPE library collection: LP1_DSMZ cell viability assay (AID 1918982); further: nearly all actives have a fitted effect of over 35% in size
Details: LP1 myeloma viability, CellTiter-Glo ATP luminescence, 48 h; series mostly up to 45.8 µM
From the text: PI: Beverly A. Mock Ph.D.
Laboratory of Cancer Biology and Genetics,
Center for Cancer Research, National Cancer Institute,
National Institute of Health, Bethesda, Maryland
Drug resistance and disease progression are common in multiple myeloma (MM) patients, underscoring the need for new therapeutic combinations. […] We hypothesized that effective combinations would reduce MYC expression and enhance p16 activity. […] These preclinical data identify potentially useful drug combinations for evaluation in drug-resistant MM and reveal potential mechanisms of combined drug sensitivity.
Described herein is the primary MIPE qHTS used to cherrypick compounds. Validated compounds were then further tested for potential synergistic activiy.
[1] Peat TJ, Gaikwad SM, Dubois W, Gyabaah-Kessie N, Zhang S, Gorjifard S, Phyo Z, Andres M, Hughitt VK, Simpson RM, Miller MA, Girvin AT, Taylor A, Williams D, D'Antonio N, Zhang Y, Rajagopalan A, Flietner E, Wilson K, Zhang X, Shinn P, Klumpp-Thomas C, McKnight C, Itkin Z, Chen L, Kazandijian D, Zhang J, Michalowski AM, Simmons JK, Keats J, Thomas CJ, Mock BA. Drug combinations identified by high-throughput screening promote cell cycle transition and upregulate Smad pathways in myeloma. Cancer Lett. 2023 Aug 1;568:216284. doi: 10.1016/j.canlet.2023.216284. Epub 2023 Jun 24. PMID: 37356470; PMCID: PMC10408729.
SEQUENCE No. (e.g., 1, 2, 3, etc.); […] (e.g., Cells, Incubation, Reagent, etc.); VALUE and DESCRIPTION.
1; Cells; 5 uL; white, solid bottom 1536-well Greiner assay plate.
2; Compounds; 23 nL; Kalypsis pin tool (Wako USA) equipped with a 1536-well pin head to transfer to the assay plates.
3; Incubation; 48 hours; 37C incubation.
4; Reagent;5uL; CellTiter Glo (Promega).
5; Detector; 425V; Luminescence; Viewlux PerkinElmer.
NOTES (numbers refer to Sequence numbers above)
1. The cell-based screening methods employed in this study were like those previously published. Briefly, the corresponding myeloma cell lines were screened in 1,536-well plates with 500 cells, 5-uL per well for inhibition of cell viability (assessed by measuring ATP levels with CellTiterGlo).
2. NCATS MIPE 4.0 library of approved and investigational drugs were added using the Kalypsis pin tool. Wells treated with DMSO only for 100% viability and media only for 0% viability were used as controls.
3. The assay plates were covered and incubated for 48 hours in a 37C, 5% CO2 incubator with controlled humidity.
4. After 48 hours, CellTilter-GloTM luminescent substrate mix (Promega) reagent was added to the assay plate and plates we incubated for 5 min at room temperature.
5. Signal was measured as median relative luminescence units on a ViewLux (PerkinElmer) multiplate reader.
[1] Heske CM, Davis MI, Baumgart JT, Wilson K, Gormally MV, Chen L, Zhang X, Ceribelli M, Duveau DY, Guha R, Ferrer M, Arnaldez FI, Ji J, Tran HL, Zhang Y, Mendoza A, Helman LJ, Thomas CJ. Matrix Screen Identifies Synergistic Combination of PARP Inhibitors and Nicotinamide Phosphoribosyltransferase (NAMPT) Inhibitors in Ewing Sarcoma. Clin Cancer Res. 2017 Dec 1;23(23):7301-7311. doi: 10.1158/1078-0432.CCR-17-1121. Epub 2017 Sep 12. PMID: 28899971; PMCID: PMC6636827.
For `CCOc1cc(C(=O)Nc2ccc(Cl)c(-c3nc4ccccc4[nH]3)c2)cc(OCC)c1OCC`, the Potency was 14.8 µM (active). For `NCCCC(N)(C(=O)O)C(F)F` (stereo not given), the Potency was 1.48 µM (active). With `O=C(C=Cc1ccc(/C=C/C(=O)Nc2ccc(C3=NCCN3)cc2)cc1)Nc1ccc(C2=NCCN2)cc1` the Potency was “inactive”. For `COc1ccc(-c2ccc3c(N4CCOCC4)nc(N4C[C@@H](C)O[C@@H](C)C4)nc3n2)cc1CO`, the Potency was 0.059 µM (active). With `Cc1cc(C=c2sc3nc4ccccc4n3c2=O)c(C)n1-c1ccccc1` the Potency was “inactive”. In the case of `Cc1cc2c(C(C)C)c(O)c(O)c(C=O)c2c(O)c1-c1c(C)cc2c(C(C)C)c(O)c(O)c(C=O)c2c1O`, the Potency is reported as 16.6 µM (active). With `COc1ccc(CC2=NN3C([C@@H](CCc4ccccc4)[C@@H](C)O)=NC(C)C3C(=O)N2)cc1OC` (stereo not given in full) the Potency was “inactive”. For `CNCc1ccc(-c2[nH]c3cc(F)cc4c3c2CCNC4=O)cc1`, the Potency was “inactive”. In the case of `O=C(O)[C@@H](c1ccc(OCc2ccc3ccccc3n2)cc1)C1CCCC1`, the Potency is reported as “inactive”. With `CCN(c1ccccc1)c1cc(NC)[n+](C)c(C)n1` the Potency was “inactive”. In the case of `S=C(NCc1ccc2c(c1)OCO2)N1CCN(c2ncnc3c2oc2ccccc23)CC1`, the Potency is reported as 2.7 µM (active). In the case of `O=C(O)CCc1ccc(NCc2cccc(Oc3ccccc3)c2)cc1`, the Potency is reported as “inactive”. With `Cc1cnc(Nc2ccc(OCCN3CCCC3)cc2)nc1Nc1cccc(S(=O)(=O)NC(C)(C)C)c1` the Potency was “inactive”. In the case of `Cc1cccc(-c2nn(C(=S)Nc3ccccc3)cc2-c2ccnc3ccccc23)n1`, the Potency is reported as 20.9 µM (active). With `CCN(CC)CCCC(C)Nc1nc(C)cc(Nc2ccc3nc(C)cc(N)c3c2)n1` (stereo not given) the Potency was “inactive”. In the case of `CS(=O)(=O)Oc1ccc2c(NC(N)=O)c(C(=O)c3ccc(Cl)cc3Cl)oc2c1`, the Potency is reported as “inactive”. With `CCn1c(-c2nonc2N)nc2cnc(Oc3cccc(NC(=O)c4ccc(OCCN5CCOCC5)cc4)c3)cc21` the Potency was 14.8 µM (active). In the case of `NS(=O)(=O)c1cc2c(cc1Cl)NC=NS2(=O)=O`, the Potency is reported as “inactive”. In the case of `COc1ccc(C2=N[C@H](c3ccc(Cl)cc3)[C@H](c3ccc(Cl)cc3)N2C(=O)N2CCNC(=O)C2)c(OC(C)C)c1`, the Potency is reported as “inactive”. In the case of `CCOc1cc(C=C2C(=O)N(c3ccccc3)N=C2C)cc(Cl)c1OCC(=O)OC`, the Potency is reported as “inactive”. For `Cc1oncc1C(=O)Nc1ccc(C(F)(F)F)cc1`, the Potency was 10.5 µM (active). With `CC(c1cc2ccccc2s1)N(O)C(N)=O` (stereo not given) the Potency was “inactive”. For `NC[C@H](O)c1ccc(O)c(O)c1`, the Potency was “inactive”. For `CCCCCCCc1ccc(CCc2cccc(O)c2C(=O)O)cc1`, the Potency was 16.6 µM (active). For `Nc1nc2c(ncn2COCCO)c(=O)[nH]1`, the Potency was “inactive”. For `NC(=O)c1ccc(I)c([N+](=O)[O-])c1`, the Potency was “inactive”. In the case of `CCCn1c(=O)c2[nH]c(C34CC5CC3C[C@@H](C5)C4)nc2n(CCC)c1=O`, the Potency is reported as 11.8 µM (active). With `CN(C)c1ccc(Nc2nc(N)n(C(=O)c3c(F)cccc3F)n2)cc1` the Potency was 16.6 µM (active). With `Cn1c(=O)c(F)c(Nc2ccc(I)cc2F)c2c(=O)n(C[C@@H](O)CO)cnc21` the Potency was “inactive”. For `N[C@@H]1CONC1=O`, the Potency was “inactive”. In the case of `Cc1cnc(NC(=O)C2=C(O)c3ccccc3S(=O)(=O)N2C)s1`, the Potency is reported as “inactive”. In the case of `COc1ccc2nc(S(=O)Cc3ncc(C)c(OC)c3C)[nH]c2c1` (stereo not given), the Potency is reported as “inactive”. In the case of `CCCc1nc2c(C)cc(-c3nc4ccccc4n3C)cc2n1Cc1ccc(-c2ccccc2C(=O)O)cc1`, the Potency is reported as “inactive”. With `CC[C@@H](C)[C@H](NC(=O)[C@H](CC1CCCCC1)NC(=O)c1ccno1)C(=O)N1CCC2(CCc3ccccc32)CC1` the Potency was 9.35 µM (active). In the case of `CCC(C)N(C)C(=O)c1cc2ccccc2c(-c2ccccc2Cl)n1` (stereo not given), the Potency is reported as “inactive”. With `C[C@]12CC[C@H](O)CC1=CC[C@@H]1[C@H]2CC[C@]2(C)C(c3cccnc3)=CC[C@H]12` the Potency was “inactive”. In the case of `OC(CN1CCC(Cc2ccc(F)cc2)CC1)c1ccc(Cl)cc1` (stereo not given), the Potency is reported as “inactive”. For `O=C1CCC(N2C(=O)c3ccccc3C2=O)C(=O)N1` (stereo not given), the Potency was “inactive”. For `Clc1ccc(Nc2nnc(Cc3ccncc3)c3ccccc23)cc1`, the Potency was 11.8 µM (active). With `C1COC(NC(C2CC2)C2CC2)=N1` the Potency was “inactive”.
